Key:
Experiment in all cases: log2 ratio of Biotin-Ahx-Ub-VS probe labelling (fragment/DMSO); higher = less target engagement (more negative = stronger competition), active = hit call of the paper (q ≤ 0.05, log2 ratio ≤ -1)
Conditions in all cases: compound concentration: 200 uM; treatment time: 3 h
USP9X = USP9X (UniProt Q93008)
How it was run: (§1)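 Fragment (200 µM) or vehicle was incubated for 3 h with triplicate HEK293T lysate samples of 495 µg, which were then treated with Biotin-Ahx-Ub-VS at 0.5 µM final for 1 h. Labelled DUBs were enriched on NeutrAvidin, digested with LysC and trypsin, and analysed by diaPASEF LC-MS/MS. Values are average log2 fragment/vehicle ratios from an unpaired t-test on global-median-normalised Spectronaut label-free quantities, using proteins with ≥2 unique peptides.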

UniProt O00487 = biological target: UniProt O00487
How it was run: as §1

UniProt O00507 = biological target: UniProt O00507
How it was run: as §1

UniProt P51784 = biological target: UniProt P51784
How it was run: as §1

UniProt Q5T2D3 = biological target: T1, UniProt Q5T2D3
T1 sequence (whole entry): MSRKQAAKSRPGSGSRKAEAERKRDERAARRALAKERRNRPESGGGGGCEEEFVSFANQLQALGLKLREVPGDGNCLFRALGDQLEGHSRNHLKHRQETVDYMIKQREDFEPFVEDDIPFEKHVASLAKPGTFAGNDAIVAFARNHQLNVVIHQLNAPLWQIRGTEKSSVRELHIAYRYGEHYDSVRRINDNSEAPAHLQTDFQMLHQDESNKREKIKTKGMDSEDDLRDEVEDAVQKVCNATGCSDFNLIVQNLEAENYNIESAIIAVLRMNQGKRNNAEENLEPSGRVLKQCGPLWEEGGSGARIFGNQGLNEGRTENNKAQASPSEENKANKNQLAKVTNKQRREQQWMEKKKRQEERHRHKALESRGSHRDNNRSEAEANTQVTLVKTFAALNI
How it was run: as §1

UniProt Q8TE49 = biological target: T2, UniProt Q8TE49
T2 sequence (whole entry): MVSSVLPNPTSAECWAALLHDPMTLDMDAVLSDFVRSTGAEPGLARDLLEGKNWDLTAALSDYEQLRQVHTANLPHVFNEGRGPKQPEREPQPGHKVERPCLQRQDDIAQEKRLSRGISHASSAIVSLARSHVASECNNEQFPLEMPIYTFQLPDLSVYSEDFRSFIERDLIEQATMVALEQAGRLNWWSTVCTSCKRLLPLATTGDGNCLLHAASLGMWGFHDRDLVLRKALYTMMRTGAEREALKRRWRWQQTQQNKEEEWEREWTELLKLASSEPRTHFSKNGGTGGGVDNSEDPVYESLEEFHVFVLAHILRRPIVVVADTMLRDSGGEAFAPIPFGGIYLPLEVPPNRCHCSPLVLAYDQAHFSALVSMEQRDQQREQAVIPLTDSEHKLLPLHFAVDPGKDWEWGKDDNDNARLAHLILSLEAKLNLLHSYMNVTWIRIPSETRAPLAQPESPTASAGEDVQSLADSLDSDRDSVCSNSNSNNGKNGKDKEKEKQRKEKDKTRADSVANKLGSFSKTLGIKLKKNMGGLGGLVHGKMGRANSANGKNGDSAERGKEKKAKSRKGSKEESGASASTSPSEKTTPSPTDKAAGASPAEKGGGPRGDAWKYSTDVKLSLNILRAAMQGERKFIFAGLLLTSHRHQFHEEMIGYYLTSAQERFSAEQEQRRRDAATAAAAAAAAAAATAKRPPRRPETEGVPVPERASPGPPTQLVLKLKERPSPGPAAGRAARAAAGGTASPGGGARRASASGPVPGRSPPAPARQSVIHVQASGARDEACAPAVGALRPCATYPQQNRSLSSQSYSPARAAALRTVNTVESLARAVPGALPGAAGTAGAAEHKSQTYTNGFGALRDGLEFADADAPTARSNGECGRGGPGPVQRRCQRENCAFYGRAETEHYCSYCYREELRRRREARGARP
How it was run: as §1

UniProt Q9P2H5 = biological target: T3, UniProt Q9P2H5
T3 sequence (whole entry): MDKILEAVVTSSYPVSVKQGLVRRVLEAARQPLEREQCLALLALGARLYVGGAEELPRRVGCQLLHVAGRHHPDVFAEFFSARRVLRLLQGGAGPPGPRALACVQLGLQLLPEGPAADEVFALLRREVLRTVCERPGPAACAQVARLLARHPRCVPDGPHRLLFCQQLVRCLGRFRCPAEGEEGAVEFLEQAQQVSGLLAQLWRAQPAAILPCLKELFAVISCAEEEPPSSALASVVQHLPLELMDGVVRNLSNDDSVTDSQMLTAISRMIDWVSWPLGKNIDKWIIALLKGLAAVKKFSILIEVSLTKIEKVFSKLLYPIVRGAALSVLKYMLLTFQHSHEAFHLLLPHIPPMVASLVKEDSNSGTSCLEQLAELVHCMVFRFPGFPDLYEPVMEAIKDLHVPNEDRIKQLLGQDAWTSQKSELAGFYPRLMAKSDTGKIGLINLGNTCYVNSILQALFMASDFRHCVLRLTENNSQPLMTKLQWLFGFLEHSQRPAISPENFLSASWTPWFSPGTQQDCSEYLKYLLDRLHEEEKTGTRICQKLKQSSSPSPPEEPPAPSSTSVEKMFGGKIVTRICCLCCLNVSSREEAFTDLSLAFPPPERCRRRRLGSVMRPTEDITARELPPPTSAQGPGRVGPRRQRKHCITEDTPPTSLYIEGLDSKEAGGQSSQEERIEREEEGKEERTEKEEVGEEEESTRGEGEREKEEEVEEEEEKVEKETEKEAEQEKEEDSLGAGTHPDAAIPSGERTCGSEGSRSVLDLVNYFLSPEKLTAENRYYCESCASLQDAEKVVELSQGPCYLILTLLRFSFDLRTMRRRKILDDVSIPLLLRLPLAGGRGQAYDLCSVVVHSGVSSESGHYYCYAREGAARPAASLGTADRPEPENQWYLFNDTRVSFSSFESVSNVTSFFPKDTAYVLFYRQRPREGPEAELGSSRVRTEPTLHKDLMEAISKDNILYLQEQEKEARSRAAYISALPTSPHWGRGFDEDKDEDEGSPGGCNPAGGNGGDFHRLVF
How it was run: as §1

UniProt Q9UGI0 = biological target: T4, UniProt Q9UGI0
T4 sequence (whole entry): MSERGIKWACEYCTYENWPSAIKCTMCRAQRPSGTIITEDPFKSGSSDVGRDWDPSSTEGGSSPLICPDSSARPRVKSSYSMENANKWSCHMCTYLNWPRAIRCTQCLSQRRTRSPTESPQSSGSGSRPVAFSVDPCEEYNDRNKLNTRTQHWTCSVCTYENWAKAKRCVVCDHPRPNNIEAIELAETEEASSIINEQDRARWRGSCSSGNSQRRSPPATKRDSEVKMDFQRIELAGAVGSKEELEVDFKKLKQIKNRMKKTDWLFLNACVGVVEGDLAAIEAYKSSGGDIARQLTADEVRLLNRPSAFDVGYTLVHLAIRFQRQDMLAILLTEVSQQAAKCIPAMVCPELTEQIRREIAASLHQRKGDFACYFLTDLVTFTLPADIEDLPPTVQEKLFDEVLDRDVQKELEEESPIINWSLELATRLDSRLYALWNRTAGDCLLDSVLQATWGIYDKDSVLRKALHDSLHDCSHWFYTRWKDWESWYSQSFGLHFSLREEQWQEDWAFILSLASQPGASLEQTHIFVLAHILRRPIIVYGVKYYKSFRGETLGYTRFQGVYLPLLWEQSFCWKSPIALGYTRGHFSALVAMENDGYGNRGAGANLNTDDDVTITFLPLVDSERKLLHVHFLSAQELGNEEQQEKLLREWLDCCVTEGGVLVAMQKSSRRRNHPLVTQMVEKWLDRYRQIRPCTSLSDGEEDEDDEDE
How it was run: as §1

YOD1 = biological target: T5, YOD1 (UniProt Q5VVQ6)
T5 sequence (whole entry): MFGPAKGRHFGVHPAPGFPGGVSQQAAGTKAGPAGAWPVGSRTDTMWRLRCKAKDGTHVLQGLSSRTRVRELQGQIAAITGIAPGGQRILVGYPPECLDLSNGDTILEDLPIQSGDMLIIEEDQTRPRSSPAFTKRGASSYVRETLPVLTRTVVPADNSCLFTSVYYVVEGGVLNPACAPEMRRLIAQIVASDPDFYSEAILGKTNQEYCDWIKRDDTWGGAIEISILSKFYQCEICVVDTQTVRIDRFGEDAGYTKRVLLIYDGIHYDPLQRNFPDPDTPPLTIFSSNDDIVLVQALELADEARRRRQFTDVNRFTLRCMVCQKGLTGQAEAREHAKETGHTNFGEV
How it was run: as §1

Measured: log2 ratio of Biotin-Ahx-Ub-VS probe labelling

UniProt O00507, sequence (O00507 whole entry): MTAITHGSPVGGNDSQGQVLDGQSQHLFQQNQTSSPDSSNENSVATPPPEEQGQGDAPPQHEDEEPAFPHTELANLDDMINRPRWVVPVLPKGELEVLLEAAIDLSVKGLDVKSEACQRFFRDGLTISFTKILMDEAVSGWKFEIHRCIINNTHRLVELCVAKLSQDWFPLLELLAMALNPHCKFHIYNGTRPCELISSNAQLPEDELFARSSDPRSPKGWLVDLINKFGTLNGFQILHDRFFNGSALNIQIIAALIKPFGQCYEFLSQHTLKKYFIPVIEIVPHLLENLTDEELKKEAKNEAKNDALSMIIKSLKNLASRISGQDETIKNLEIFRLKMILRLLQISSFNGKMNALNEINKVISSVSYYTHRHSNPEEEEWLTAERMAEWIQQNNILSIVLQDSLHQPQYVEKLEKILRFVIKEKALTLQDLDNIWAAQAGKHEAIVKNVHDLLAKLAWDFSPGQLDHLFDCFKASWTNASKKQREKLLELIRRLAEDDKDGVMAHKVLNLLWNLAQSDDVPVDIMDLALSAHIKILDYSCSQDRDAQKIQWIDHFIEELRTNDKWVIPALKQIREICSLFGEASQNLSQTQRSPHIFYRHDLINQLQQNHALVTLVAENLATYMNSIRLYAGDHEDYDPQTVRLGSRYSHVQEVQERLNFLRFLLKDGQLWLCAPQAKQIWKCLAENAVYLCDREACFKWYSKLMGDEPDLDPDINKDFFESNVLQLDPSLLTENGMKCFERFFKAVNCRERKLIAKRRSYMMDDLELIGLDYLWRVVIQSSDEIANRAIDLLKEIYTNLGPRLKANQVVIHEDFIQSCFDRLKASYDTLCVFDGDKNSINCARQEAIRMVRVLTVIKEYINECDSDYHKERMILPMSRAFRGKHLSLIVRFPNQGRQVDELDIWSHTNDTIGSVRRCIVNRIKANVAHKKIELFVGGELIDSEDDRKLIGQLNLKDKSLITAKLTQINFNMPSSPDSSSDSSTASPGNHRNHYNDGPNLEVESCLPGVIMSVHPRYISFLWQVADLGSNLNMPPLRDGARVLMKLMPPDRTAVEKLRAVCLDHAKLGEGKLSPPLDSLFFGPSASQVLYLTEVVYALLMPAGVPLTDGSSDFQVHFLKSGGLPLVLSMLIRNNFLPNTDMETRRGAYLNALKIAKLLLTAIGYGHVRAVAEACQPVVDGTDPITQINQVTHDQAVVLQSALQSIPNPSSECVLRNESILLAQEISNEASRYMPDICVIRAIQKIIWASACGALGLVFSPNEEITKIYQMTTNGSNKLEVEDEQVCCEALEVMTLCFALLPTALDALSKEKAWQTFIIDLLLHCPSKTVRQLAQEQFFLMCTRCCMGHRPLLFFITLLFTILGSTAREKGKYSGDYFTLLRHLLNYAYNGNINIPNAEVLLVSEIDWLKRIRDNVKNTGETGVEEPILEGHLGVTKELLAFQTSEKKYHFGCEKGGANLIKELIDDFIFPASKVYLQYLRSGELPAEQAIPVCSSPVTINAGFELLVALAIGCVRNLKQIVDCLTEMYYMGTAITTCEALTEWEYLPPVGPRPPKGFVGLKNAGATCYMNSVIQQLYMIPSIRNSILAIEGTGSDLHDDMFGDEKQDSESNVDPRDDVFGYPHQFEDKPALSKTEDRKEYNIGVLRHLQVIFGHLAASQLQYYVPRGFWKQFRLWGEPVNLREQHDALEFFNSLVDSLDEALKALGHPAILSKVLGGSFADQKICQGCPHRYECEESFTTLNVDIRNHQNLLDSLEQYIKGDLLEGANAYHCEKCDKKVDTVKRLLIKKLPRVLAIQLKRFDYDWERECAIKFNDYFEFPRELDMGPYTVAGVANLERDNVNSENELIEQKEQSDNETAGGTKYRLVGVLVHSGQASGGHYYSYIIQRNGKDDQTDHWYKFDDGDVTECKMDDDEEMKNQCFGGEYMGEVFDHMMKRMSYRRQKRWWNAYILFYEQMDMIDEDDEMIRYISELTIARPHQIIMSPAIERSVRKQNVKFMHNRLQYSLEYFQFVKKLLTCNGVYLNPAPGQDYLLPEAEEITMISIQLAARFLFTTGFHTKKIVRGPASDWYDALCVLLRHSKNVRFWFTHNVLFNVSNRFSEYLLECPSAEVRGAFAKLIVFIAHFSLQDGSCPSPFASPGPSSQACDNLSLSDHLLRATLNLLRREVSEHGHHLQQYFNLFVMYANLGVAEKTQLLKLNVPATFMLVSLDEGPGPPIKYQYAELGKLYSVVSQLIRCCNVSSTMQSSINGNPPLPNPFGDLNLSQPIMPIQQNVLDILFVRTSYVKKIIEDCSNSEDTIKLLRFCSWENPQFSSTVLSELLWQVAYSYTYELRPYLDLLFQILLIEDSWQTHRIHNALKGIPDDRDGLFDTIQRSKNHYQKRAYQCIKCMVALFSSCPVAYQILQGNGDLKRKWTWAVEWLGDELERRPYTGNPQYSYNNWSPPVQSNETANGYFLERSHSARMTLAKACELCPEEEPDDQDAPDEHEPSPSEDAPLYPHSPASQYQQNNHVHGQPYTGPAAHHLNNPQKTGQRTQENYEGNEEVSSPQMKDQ
UniProt O00487, sequence (O00487 whole entry): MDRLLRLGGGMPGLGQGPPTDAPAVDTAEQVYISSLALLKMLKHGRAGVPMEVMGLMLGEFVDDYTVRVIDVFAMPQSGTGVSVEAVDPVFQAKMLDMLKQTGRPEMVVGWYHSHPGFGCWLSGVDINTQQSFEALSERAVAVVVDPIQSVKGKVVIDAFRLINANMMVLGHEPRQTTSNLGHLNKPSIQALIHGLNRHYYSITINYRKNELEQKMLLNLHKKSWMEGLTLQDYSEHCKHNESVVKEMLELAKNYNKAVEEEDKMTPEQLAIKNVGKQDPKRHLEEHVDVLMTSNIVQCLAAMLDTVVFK
UniProt P51784, sequence (P51784 whole entry): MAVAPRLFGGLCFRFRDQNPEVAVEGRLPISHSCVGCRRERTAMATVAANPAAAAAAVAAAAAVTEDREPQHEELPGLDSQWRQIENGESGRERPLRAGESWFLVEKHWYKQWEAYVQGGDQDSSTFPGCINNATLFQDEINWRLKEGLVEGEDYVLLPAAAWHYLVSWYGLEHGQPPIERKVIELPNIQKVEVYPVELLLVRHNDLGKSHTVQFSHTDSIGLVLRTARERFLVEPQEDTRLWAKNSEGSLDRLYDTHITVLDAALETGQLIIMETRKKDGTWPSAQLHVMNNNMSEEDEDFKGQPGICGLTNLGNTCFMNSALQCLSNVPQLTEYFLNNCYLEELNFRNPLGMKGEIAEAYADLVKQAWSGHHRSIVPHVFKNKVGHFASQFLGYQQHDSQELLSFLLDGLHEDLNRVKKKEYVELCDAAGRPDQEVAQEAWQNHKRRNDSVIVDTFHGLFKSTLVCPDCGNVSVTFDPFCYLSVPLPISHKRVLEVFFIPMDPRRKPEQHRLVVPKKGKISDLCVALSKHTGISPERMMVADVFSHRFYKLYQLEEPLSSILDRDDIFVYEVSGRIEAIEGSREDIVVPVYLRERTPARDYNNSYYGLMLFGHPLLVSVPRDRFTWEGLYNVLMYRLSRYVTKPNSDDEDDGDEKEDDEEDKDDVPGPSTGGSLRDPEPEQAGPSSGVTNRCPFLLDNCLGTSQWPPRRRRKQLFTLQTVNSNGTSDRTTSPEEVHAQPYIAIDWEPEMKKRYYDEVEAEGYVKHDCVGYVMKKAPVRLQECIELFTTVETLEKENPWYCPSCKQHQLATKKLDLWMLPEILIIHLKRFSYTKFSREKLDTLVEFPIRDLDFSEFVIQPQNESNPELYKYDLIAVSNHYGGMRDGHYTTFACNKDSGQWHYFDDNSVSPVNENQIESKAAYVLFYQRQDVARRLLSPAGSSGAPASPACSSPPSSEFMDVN

Cc1ccc(CN(C)C(=O)CCl)o1
inactive: USP9X -0.23 | UniProt O00487 -0.0611 | UniProt O00507 0.383 | UniProt P51784 0.146 | UniProt Q5T2D3 -0.109 | UniProt Q8TE49 -0.671 | UniProt Q9P2H5 -0.321 | UniProt Q9UGI0 -0.57 | YOD1 0.384

Source: the supplement of paper PMC11732987, “Enantioselective OTUD7B fragment discovery through chemoproteomics screening and high-throughput optimisation” (Communications Chemistry, 2025)
